Assay outcomes as filed in PubChem.
Only some compounds are listed: those with a hit (about 1.2% of all), similar ones and a draw of the others.
RXFP1 antag: RXFP1 (human) relaxin receptor antagonism; AID 1259400; HEK293-RXFP1, relaxin-stimulated cAMP HTRF, 30 min; stronger effect = lower value; hit rate 0.59% among 350,000; activity change, negative = inhibition, % at 57.5 µM;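 active = activity change of -60% or lower, but not beyond a set lower limit; inconclusive = change between -60% and -40%, or beyond the set limit; inactive = change above -40%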; also: % is scaled to controls: 0 for no effect and ±100 for the full control effect
Target sequence (Q9HBX9 whole entry, looked up): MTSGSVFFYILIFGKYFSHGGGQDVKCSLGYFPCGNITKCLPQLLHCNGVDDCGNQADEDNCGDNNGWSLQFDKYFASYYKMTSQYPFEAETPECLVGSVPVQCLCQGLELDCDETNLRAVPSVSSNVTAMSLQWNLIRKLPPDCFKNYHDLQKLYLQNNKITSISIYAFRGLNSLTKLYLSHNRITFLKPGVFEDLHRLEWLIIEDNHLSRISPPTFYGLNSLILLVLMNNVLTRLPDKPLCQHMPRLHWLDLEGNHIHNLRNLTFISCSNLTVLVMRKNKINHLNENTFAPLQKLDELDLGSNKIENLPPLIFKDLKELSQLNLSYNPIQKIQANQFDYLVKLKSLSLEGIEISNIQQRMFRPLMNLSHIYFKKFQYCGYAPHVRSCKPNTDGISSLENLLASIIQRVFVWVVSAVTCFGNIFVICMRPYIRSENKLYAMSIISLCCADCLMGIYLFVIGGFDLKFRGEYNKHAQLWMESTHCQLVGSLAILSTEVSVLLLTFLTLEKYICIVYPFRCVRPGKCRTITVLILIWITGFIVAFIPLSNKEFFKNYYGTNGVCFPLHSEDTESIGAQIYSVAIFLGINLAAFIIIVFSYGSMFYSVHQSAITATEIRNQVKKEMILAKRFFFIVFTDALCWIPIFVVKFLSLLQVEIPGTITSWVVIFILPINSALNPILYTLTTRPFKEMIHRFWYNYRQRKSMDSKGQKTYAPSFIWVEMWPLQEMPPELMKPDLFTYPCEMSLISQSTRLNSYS
RXFP1 agonist: RXFP1 (human) receptor agonism; Q9HBX9; HEK293T-RXFP1 cAMP TR-FRET, 30 min; response scale: percent of porcine relaxin response, buffer zero; AID 2676; Potency, µM (doses to about 57.5 µM), for inactives: at the top dose activation, usual class: activators; hit rate 0.3% among 370,000; active = well fitted activation curve with a large enough effect; inconclusive = small, poorly fitted or top-dose-only effect; also: potency is read from the fitted curve at half-maximal effect; % is scaled to controls: 0 for no effect and ±100 for the full control effect; nearly all actives have a fitted effect of over 60% in size
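Agonist response is measured as cAMP accumulation in an RXFP1-transfected HEK293T line under PDE4 inhibition. Values are scaled between buffer-only and 29 nM porcine relaxin, and EC50s come from standard Hill equation fits.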
gsp antag: antagonists of gsp mutant (McCune-Albright syndrome); Potency, µM (doses to about 76.9 µM), for inactives: at the top dose activity change, negative = inhibition, hits mostly inhibitors; hit rate 0.4% among 340,000; gsp-mutant cells, cAMP HTRF, 30 min; calls by dose curve; cell line not stated here;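 also: intracellular cAMP measured with PDE inhibitor Ro 20-1724 present during compound exposure; potency is read from the fitted curve at half-maximal effect; % is scaled to controls: 0 for no effect and ±100 for the full control effect; nearly all actives have a fitted effect of over 65% in size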
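G418-selected cells were plated in DMEM/10% FBS for 16-24 h at 37C, then treated with compounds plus the PDE inhibitor […] (300 uM solution added) for 30 min at 37C. Intracellular cAMP was measured by HTRF after 30 min lysis at room temperature.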
pAkt inh: inhibitors of Akt phosphorylation | Neuro2A IGF-stimulated pAkt S473 HTRF, 20 min; stronger effect = lower value | activity change, % for hits at 50 µM | hit rate 0.32% among 360,000; in the data active = activity change below about -80%; inconclusive = mostly about -51% to -80%; also: % is scaled to controls: 0 for no effect and ±100 for the full control effect
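Single-point screen (50 µM final compound) in Neuro2A cells stimulated 20 min with 6 nM IGF at 37 deg C. After lysis, Ser473-phosphorylated Akt read by HTRF (ex 330 nm, em 615/665 nm) as the 665/615 ratio.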
gsp agonist: activates gsp, the McCune-Albright syndrome mutation; gsp mutant cells, cAMP HTRF, 30 min; Potency, µM (titrated, usually from 76.9 µM), for the others: at the highest dose activation (cAMP increase), most hits filed as activators; AID 624287; hit rate 0.13% among 340,000; active = well fitted activation curve with a large enough effect; inconclusive = small, poorly fitted or top-dose-only effect, or another doubt; inactive = no such curve, though single readings can be large or run the other way; cell line not stated here;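 also: phosphodiesterase inhibitor Ro 20-1724 added with compounds to block cAMP breakdown; potency is read from the fitted curve at half-maximal effect; nearly all actives have a fitted effect of over 60% in size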
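Cells in DMEM/10% FBS with G418 were pretreated with compounds in DMSO plus […] (300 uM stock) for 30 min at 37C. cAMP was measured by HTRF (cAMP-d2 plus anti-cAMP antibody-K) after 30 min at room temperature.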
* = called active by the depositor; i = inactive; ? = inconclusive; nt = no result given; ! = a repeat was not active; [ ] = dose if it differs, or a comment.

SMILES	RXFP1 antag	RXFP1 agonist	gsp antag	pAkt inh	gsp agonist
O=C(COc1cccc2ccccc12)Nc1cc(Cl)ccc1C(=O)O	-81.0*	1.5%	?	i	14.8%[15.4 µM]
CCc1noc(-c2ccc(NCc3ccccc3)c([N+](=O)[O-])c2)n1	nt	14.2%	nt	nt	nt
Cn1c(NC(=O)c2cccs2)cc(=O)n(C)c1=O	nt	3.1%	3.5%	i	?
O=C(CSc1nnc(CNC(=O)c2ccco2)o1)Nc1ccc(OC(F)(F)F)cc1	-109.7*	1.6%	0.8%	nt	-0.6%
COc1ccc(-c2noc(-c3ccc(NCc4ccco4)c([N+](=O)[O-])c3)n2)cc1OC	nt	-4.9%	nt	nt	nt
COC(=O)c1ccc(NC(=O)Nc2ccc(F)cc2)cc1	-15.5	-0.8%	-11.3%	nt	?
O=c1[nH]cnc2c1c(-c1ccccc1)cn2-c1ccccc1	-75.1*	0.3%	-14.5%	nt	5.9%
CCOC(=O)c1ccc(NC(=O)N2CC3CCCN3c3ccccc32)cc1 (centres undefined)	-11.7	0.5%	nt	nt	nt
O=C(O)c1ccccc1NS(=O)(=O)c1cccc(-n2sc3ccccc3c2=O)c1	-114.6*	-1.5%	?	i	-0.4%
CCc1c(O)cc2n(c1=O)-c1ccc(Cl)cc1C2(C)C	1.0	-0.2%	44.7µM*	i	?
COc1ccc2c(C)cc(=S)[nH]c2c1	28.2	20µM*	9.0%	i	39.7%[15.4 µM]
CC(C)NC(=O)C1CCC(Cn2c(=O)c3sccc3n(CC(=O)Nc3ccccc3)c2=O)CC1 (centres undefined)	-1.3	1.4%	nt	nt	nt
CC(=O)SC[C@@H](C)C(=O)N1CCC[C@H]1C(=O)N[C@@H](Cc1ccccc1)C(=O)O	13.5	nt	nt	nt	nt
CN(CC(=O)Nc1ccccc1Cl)C(=O)COC(=O)Cc1c(F)cccc1Cl	-6.8	12.6µM*	6.8%	i	10.2%
COc1ccc(C2NC(C(=O)O)CS2)cc1COCC(F)(F)F (centres undefined)	-8.7	1.3%	5.8%	i	-29.5%
Cc1ccccc1C(=O)Nc1ccc(C(=O)N2CCCC(N(C)C)c3ccccc32)cc1 (centres undefined)	1.0	nt	nt	nt	nt
CCOC(=O)c1scc(-c2ccc(C)cc2)c1S(=O)(=O)Nc1ccc(OC)c(Cl)c1	nt	-2.0%	nt	nt	nt
COc1ccc(-c2cc(C(F)(F)F)nc(SCC(=O)N3CCCCC3)n2)cc1	nt	-0.2%	nt	nt	nt
COCCCn1c(=N)c(C(=O)NCc2cccnc2)cc2c(=O)n3cccc(C)c3nc21	0.0	?	nt	nt	nt
COCCNCCOc1ccc(C)cc1[N+](=O)[O-]	9.9	-4.8%	50.1µM*	i	-5.4%
COc1cccc(N2CCN(C(=O)c3ccc(Cn4c(=O)[nH]c5cc(OC)c(OC)cc5c4=O)cc3)CC2)c1	nt	-1.8%	nt	nt	nt
CC1CCCC(C)N1C(=O)CSCc1ccc(Cl)cc1 (centres undefined)	39.1	-0.2%	35.5µM*	i	-43.0%
CCc1nc2sc3c(c2c(=S)[nH]1)CC(C)(C)OC3	-66.0*	19.7%	-5.7%	i	?
Cn1c(SCC(=O)Nc2nc3ccccc3s2)nnc1-c1ccccc1	2.9	0.4%	4.8%	i	-45.6%
O=C(COc1cccc(C(F)(F)F)c1)NCC(c1ccco1)N1CCCCC1 (centres undefined)	-61.0*	0.7%	5.3%	i	-4.0%[15.4 µM]
SMILES	RXFP1 antag	RXFP1 agonist	gsp antag	pAkt inh	gsp agonist
Cc1ccc(N2C(=O)CCSC23C(=O)N(Cc2ccc(F)cc2)c2ccccc23)cc1 (centres undefined)	?	-3.3%	nt	nt	nt
COC(=O)c1ccc(C2c3c(oc4ccccc4c3=O)C(=O)N2c2nc(C)c(C(=O)OC)s2)cc1 (centres undefined)	3.5	0.0%	nt	nt	nt
COc1ccccc1N1CCN(CC(O)COc2cc(C)cc(C)c2)CC1 (centres undefined)	-5.8	-1.1%	nt	nt	nt
CCn1c(O)c(/C=C2\C=Nc3ccccc32)sc1=Nc1ccccc1	-5.3	0.9%	4.2%	-89.0%*	-9.5%
COc1ccccc1N(CC(=O)NC1CCCC1)C(=O)c1csnn1	4.0	2.2%	4.8%	-121.1%*	-29.2%
O=C/C=C/c1c(-c2ccccc2)cc2oc3ccccc3cc1-2	-90.5*	2.1%	-7.1%	i	15.9%
CCOC(=O)CS(=O)(=O)c1nc(-c2ccc(F)cc2)cc(C(F)(F)F)n1	-80.2*	0.1%	1.9%[15.4 µM]	i	0.4%
COc1ccc(-c2c(C(C)=O)c(C)nc3sc4c(c23)NC(c2ccccc2)NC4=O)cc1 (centres undefined)	-4.7	8.0%	7.1%	-84.8%*	31.4%
CCOc1ccc(NC(=O)CSc2ncc(S(=O)(=O)c3ccc(F)c(C)c3)c(=O)[nH]2)cc1	nt	0.9%	nt	nt	nt
CCOc1ccc(S(=O)(=O)Nc2ccccc2SC)c2cccnc12	6.7	-2.5%	12.6µM*	i	-16.4%
Cc1ccc(C(=O)Nc2onc3c2CCCC3)cc1	-0.5	-2.0%	nt	nt	nt
O=C(COC(=O)CNC(=O)c1ccc(Cl)cc1Cl)NC1CCCCCCC1	-61.2*	0.1%	7.7%	i	-4.2%[15.4 µM]
CCn1c(SCC(=O)Nc2nc3ccccc3s2)nnc1-c1ccc(Br)cc1	-1.2	?	17.7%	-89.3%*	13.3%
Oc1c(C=Nc2cccnc2)sc2ccccc12	-3.2	-0.9%	-24.2%	i	-11.5%
CCOC(=O)NNc1ccc(N(CC)CC(C)O)nn1 (centres undefined)	9.7	nt	nt	nt	nt
Cn1cc(C(=O)Nc2cccc(F)c2)cn1	-9.3	-0.4%	5.9%	-121.8%*	28.2%
COCCCNCCCOc1ccc(Cl)cc1C(C)(C)C	?	0.0%	15.1%	i	-2.9%[15.4 µM]
CC(=O)Oc1ccccc1C(=O)C=Cc1cccc([N+](=O)[O-])c1	-83.8*	nt	13.6%	i	1.1%
Cc1cc(C)c(OCC(=O)N(Cc2ccco2)Cc2ccco2)c(C)c1	?	-0.9%	nt	nt	nt
Cc1nc(S/C(=C/c2ccc(-c3cc(Cl)ccc3C)o2)C(=O)O)n[nH]1	-9.6	0.2%	28.2µM*	i	-24.7%
COc1ccccc1C1c2ccc3ccccc3c2Oc2ncn(CCCO)c(=N)c21 (centres undefined)	-3.5	-1.6%	14.1%	i	9.0%
Cc1cc2c(=O)oc(-c3ccc(F)cc3)nc2s1	-10.1	-0.2%	-11.8%	i	-1.8%[15.4 µM]
Cc1cccc(OCC(O)CNC(C)(C)C)c1C (centres undefined)	10.5	nt	nt	nt	nt
